Test results: PubChem BioAssay (NCATS)

Biological target: Glucocorticoid receptor (Homo sapiens) (UniProt P04150)
Experiment: GR-GFP Redistribution (AID 450)
Details: U2OS GR-GFP nuclear translocation, laser cytometry, 2 h; series mostly up to 20.6 µM;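 active means compounds whose dose series gives a full or clear partial fitted curve of increased nuclear translocation; inconclusive means weak partial curve or effect only at the top dose; inactive means no dose-dependent translocation response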
Potency means the concentration at half of the fitted maximal effect.

Chain of Glucocorticoid receptor (Homo sapiens) (P04150 whole entry, looked up): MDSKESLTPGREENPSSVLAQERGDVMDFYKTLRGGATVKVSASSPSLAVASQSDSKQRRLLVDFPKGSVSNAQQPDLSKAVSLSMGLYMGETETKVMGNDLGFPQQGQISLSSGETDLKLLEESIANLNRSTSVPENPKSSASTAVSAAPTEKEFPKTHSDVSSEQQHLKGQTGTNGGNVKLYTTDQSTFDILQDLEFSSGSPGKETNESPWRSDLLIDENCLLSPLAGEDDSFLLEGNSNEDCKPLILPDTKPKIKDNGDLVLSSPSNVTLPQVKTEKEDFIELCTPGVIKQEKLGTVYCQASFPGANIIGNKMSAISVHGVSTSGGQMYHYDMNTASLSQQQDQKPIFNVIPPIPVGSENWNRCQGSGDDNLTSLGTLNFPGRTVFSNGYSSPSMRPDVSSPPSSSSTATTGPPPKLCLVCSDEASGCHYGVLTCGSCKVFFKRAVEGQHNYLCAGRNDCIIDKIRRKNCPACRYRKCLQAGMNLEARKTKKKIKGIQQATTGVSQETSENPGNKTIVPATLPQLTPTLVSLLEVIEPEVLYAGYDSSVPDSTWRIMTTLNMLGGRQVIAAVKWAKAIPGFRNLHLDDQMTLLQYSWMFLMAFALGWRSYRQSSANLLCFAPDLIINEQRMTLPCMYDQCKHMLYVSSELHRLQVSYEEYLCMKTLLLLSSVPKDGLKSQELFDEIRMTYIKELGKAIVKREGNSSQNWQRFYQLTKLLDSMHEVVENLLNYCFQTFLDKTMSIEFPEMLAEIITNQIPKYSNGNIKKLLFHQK

Potency, inactive:
Cc1nc(Sc2cccn2C)c(C(F)(F)F)c(=O)[nH]1 > 20.6 µM, COc1ccc(-n2c(SCC(N)=O)nc3sc4c(c3c2=O)CCN(C)C4)cc1 > 20.6 µM, Cc1nnc2c(NC(C)C)nc3ccccc3n12 > 20.6 µM, CCc1cc(=O)oc2c(CN3CCCC3)c(O)c(Cl)cc12 > 20.6 µM, O=C(c1ccc(=O)oc1)N1CCOCC1 > 20.6 µM, CCOCCSc1nc2c(c(=O)[nH]c(=O)n2C)n1CCCc1ccccc1 > 20.6 µM, Cc1ccccc1C(=O)c1ccc2c(c1)n(C)c(=O)n2C > 20.6 µM, CCOc1ccc(S(=O)(=O)NC(C)(C)C)cc1-c1nc2c(C(C)(C)C)nn(C)c2c(=O)[nH]1 > 20.6 µM, CCCc1cc(=O)oc2c(CN3CCN(C)CC3)c(O)c(Cl)cc12 > 20.6 µM, CCc1nc(N2CCCC2)c(C#N)c2c1CCCC2 > 20.6 µM, c1ccc2c(c1)NC(c1ccncc1)n1c-2nc2ccccc21 (stereo not drawn) > 20.6 µM, COC(=O)c1[nH]c2cc(OC)ccc2c1NC(=O)CCN1CCCC(C)(C)C1 > 20.6 µM, CCOC(=O)c1sc2c(c1C)c(=O)c(C(=O)OCC)cn2CC > 20.6 µM, CCC1(C)Cc2c(sc3c2c(=O)n(C)c2nnc(SCc4ccc5c(c4)OCO5)n32)CO1 (stereo not drawn) > 20.6 µM, COc1ccc(/C(O)=C2\C(=O)C(=O)N(c3cc(C)on3)C2c2ccccc2OC)cc1 (stereo not drawn) > 20.6 µM, COCCNC(=O)c1c(N)n(/N=C/c2cccs2)c2nc3ccccc3nc12 > 20.6 µM, Cc1cccn2c(=O)c(/C=C(\C#N)S(=O)(=O)c3ccccc3)c(N3CCN(C)CC3)nc12 > 20.6 µM, COc1ccc(C2=Nn3c(nnc3-c3ccccn3)SC2)cc1OC > 20.6 µM, CCCN(CCC)C(=O)CC(c1ccc(F)cc1)c1ccco1 (stereo not drawn) > 20.6 µM, N#CC(C#N)C(c1ccsc1)c1c(-c2ccccc2)[nH][nH]c1=O (stereo not drawn) > 20.6 µM, CC(C)Oc1ccc(C(=O)CCN2CCCCC2)cc1 > 20.6 µM, COc1cccc(/C(O)=C2/C(=O)C(=O)N(CCCN(C)C)C2c2cccc(Cl)c2)c1 (stereo not drawn) > 20.6 µM, CCN1CCN(c2nc3c(C)cccn3c(=O)c2/C=C(\C#N)S(=O)(=O)c2ccccc2)CC1 > 20.6 µM
